Consider six molecules from PubChem BioAssay.

In test [1] the test system is Plasmodium falciparum Sir2 (PF13_0152, Sir2A). Description: Plasmodium falciparum Sir2A binding compounds – biochemical, small-molecule microarray, 635 nm fluorescence, primary screen (AID 1098).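 Note: score merges spot fluorescence intensity with its signal-to-noise ratio.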 The note with it: fluorescence 635 nm, higher = more signal.
Test [2] is described as follows: probe aDKK1 binding to arrayed compounds – biochemical, biotinylated probe, 635/667 nm fluorescence, primary screen (AID 1099).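 Note: score merges 667nm spot fluorescence with signal to noise across triplicate slides.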 To be noted: small-molecule microarray, higher = more signal.
Test [3] is described as follows: probe aCHRDL2 binding to arrayed compounds – biochemical, biotinylated probe, 635/667 nm fluorescence, primary screen (AID 1100). To be noted: small-molecule microarray, higher = more signal.
A short description of test [4]: change in splice reporter luminescence, either direction, cell-based, HEK293, spliceosome inhibition project, primary screen (AID 1101).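 Note: HEK293 cells carrying a splicing-competent luciferase reporter gene; test concentration not given here.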 To be noted: HEK293 splicing luciferase reporter, 24 h, higher = more signal, called active from +8 up or from −8 down. For orientation: Reporter assays use an easily measured gene product as a stand-in for the process of interest.

Test [5] has as its target Fibroblast growth factor 10 (Homo sapiens) (UniProt O15520). Description: compounds binding fibroblast growth factor 10 – biochemical, small-molecule microarray, 635 nm fluorescence, primary screen (AID 1102). To be noted: FGF10 binding, fluorescence 635 nm, higher = more signal.
Test [6] relates to glycogen synthase kinase-3 (GSK3A per assay name; protocol says GSK3B). Nature of the test: compounds binding glycogen synthase kinase-3 – biochemical, small-molecule microarray, 635 nm fluorescence, GSK3A, primary screen (AID 1103). Note: the record names both GSK3A and GSK3B. The note with it: fluorescence 635 nm, higher = more signal.
For test [7], the target named is Epidermal growth factor receptor (Homo sapiens) (UniProt P00533). Description: compounds binding epidermal growth factor receptor – biochemical, small-molecule microarray, 635 nm fluorescence, primary screen (AID 1104).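 Note: score merges 667 nm emission intensity with spot signal to noise over triplicate slides.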 To be noted: EGFR binding, higher = more signal.
Epidermal growth factor receptor (Homo sapiens), sequence (P00533 whole entry, looked up): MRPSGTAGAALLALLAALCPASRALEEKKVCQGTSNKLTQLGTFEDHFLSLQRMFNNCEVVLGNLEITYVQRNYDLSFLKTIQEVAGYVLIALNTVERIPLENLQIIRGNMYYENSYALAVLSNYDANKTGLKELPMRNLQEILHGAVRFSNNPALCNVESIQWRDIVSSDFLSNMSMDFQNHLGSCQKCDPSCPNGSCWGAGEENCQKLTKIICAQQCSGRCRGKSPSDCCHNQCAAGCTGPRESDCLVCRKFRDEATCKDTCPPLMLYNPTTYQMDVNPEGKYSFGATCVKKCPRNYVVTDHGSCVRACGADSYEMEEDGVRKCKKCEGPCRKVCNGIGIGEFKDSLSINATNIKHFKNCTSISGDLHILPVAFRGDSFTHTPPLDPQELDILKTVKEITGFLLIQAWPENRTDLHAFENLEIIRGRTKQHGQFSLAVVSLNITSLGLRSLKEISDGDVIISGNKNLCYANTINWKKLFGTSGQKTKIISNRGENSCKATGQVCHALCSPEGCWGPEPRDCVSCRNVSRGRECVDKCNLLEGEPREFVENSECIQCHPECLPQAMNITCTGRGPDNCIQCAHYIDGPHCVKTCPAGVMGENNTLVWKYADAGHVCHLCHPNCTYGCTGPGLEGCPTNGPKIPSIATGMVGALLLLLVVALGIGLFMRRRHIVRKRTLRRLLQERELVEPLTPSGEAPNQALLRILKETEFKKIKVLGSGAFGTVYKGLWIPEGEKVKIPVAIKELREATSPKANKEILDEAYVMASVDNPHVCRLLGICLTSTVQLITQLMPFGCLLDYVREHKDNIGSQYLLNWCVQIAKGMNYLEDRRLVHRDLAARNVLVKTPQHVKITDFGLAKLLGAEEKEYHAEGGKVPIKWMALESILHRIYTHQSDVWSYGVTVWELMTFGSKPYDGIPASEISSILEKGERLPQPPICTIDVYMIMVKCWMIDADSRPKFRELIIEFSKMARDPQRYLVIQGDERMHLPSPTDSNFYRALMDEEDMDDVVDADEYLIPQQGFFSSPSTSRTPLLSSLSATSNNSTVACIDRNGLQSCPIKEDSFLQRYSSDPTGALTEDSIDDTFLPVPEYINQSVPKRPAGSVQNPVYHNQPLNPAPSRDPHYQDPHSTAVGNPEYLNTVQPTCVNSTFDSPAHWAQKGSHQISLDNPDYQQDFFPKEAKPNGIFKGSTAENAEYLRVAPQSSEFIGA
For test [8], the target named is Follistatin-related protein 3 (Homo sapiens) (UniProt O95633). Description: compounds binding follistatin-related protein 3 – biochemical, small-molecule microarray, 635 nm fluorescence, primary screen (AID 1105).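 Note: score merges emission near 667 nm and signal to noise per printed spot across three slides.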 To be noted: FSTL3 binding, higher = more signal.
Follistatin-related protein 3 (Homo sapiens), sequence (O95633 whole entry, looked up): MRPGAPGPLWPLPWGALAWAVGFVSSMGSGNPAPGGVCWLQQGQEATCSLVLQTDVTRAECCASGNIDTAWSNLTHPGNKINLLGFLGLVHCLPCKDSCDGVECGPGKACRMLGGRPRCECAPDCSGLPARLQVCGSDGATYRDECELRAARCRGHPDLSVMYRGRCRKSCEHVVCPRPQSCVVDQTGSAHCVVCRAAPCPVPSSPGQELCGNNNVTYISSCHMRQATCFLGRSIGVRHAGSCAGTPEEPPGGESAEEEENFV
Test [9] deals with Dickkopf-related protein 1 (Homo sapiens) (UniProt O94907). Nature of the test: small molecules binding DKK1 protein – biochemical, small-molecule microarray, 635 nm fluorescence scan, primary screen (AID 1106).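 Note: score merges emission near 667 nm with signal to noise over three replicate slides.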 To be noted: higher = more signal.
Dickkopf-related protein 1 (Homo sapiens), sequence (O94907 whole entry, looked up): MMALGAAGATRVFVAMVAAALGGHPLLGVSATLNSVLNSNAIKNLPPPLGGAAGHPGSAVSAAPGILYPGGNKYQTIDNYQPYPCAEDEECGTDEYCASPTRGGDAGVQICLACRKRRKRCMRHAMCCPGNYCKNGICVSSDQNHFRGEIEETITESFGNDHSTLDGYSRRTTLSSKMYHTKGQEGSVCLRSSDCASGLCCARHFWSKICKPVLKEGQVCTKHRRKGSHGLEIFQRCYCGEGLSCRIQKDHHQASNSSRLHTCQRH
For test [10], the system named is Inhibin beta A chain (activin A). Nature of the test: small molecules binding activin A – biochemical, small-molecule microarray, 635 nm fluorescence scan, primary screen (AID 1107).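 Note: mouse activin A protein probed at 4.33 µg/mL on printed slides; score merges bound-protein fluorescence near 667 nm with spot signal-to-noise.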 To be noted: INHBA, higher = more signal.
The subject of test [11] is Human papillomavirus type 1a protein E7 (residues 44-93). Description: small molecules binding HPV E7 44-93 – biochemical, small-molecule microarray, residues 44-93, 635 nm fluorescence, primary screen (AID 1108).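 Note: E7 fragment applied at 1 µg/mL in TBST for 1 h at 4 C; score combines spot fluorescence with its signal to noise ratio.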 The note with it: fluorescence 635 nm, higher = more signal.
Test [12] can be described thus: hepatitis C replication reporter changes, two-sided – Huh7 cells, luciferase reporter, HCV replication inhibitor project, primary screen (AID 1109).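 Note: huh7 hepatoma cells harbouring a luciferase neomycin HCV replicon reporter; luciferase luminescence as measure of HCV replicon replication; test concentration not given here.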 The note with it: Huh7 HCV replicon luciferase reporter, 48 h; higher = more signal.
The target of test [13] is Left-right determination factor 2 (Homo sapiens) (UniProt O00292). Description: small molecules binding LEFTY2 protein – biochemical, small-molecule microarray, 635 nm fluorescence scan, primary screen (AID 1110). The note with it: higher = more signal.
Left-right determination factor 2 (Homo sapiens), sequence (O00292 whole entry, looked up): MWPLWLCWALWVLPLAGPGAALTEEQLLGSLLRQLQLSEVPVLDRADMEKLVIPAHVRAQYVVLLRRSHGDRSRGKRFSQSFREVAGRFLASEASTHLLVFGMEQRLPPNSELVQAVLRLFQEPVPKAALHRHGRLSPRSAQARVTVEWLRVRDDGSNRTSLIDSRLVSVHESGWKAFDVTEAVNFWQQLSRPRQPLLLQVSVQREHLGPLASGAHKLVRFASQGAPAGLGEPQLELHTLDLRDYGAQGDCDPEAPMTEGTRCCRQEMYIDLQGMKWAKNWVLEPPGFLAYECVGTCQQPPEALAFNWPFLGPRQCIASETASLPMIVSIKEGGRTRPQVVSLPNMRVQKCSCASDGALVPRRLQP
Test [14] has as its target Calmodulin-1 (Homo sapiens) (UniProt P0DP23). Nature of the test: small molecules binding calmodulin-1 with EGTA – biochemical, small-molecule microarray, Cy5-labelled CALM1, profiling panel (AID 1111).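 Note: labelled calmodulin applied in Tris saline Tween buffer holding calcium plus EGTA and DTT.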 To be noted: Cy5-CALM1 binding fluorescence, higher = more signal.
Test [15] shares this target. Description: small molecules binding Ca-loaded calmodulin-1 – biochemical, small-molecule microarray, Cy5-labelled CALM1, plus calcium, artefact control for SMM control-protein annotation, profiling panel (AID 1112).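 Note: score merges spot fluorescence with signal to noise from triplicate slides.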 To be noted: Cy5-CALM1 binding fluorescence, higher = more signal.
The nature of test [16]: probe aWnt5a binding to arrayed compounds – biochemical, biotinylated probe, 635/667 nm fluorescence, primary screen (AID 1113).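 Note: score merges 667 nm fluorescence intensity with signal-to-noise per printed feature.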 The note with it: small-molecule microarray, higher = more signal.
The nature of test [17]: probe aShh binding to arrayed compounds – biochemical, biotinylated probe, 635/667 nm fluorescence, primary screen (AID 1114).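 Note: probe is biotin-labelled aShh protein from a stem cell growth factor screen; measures binding of labelled protein to compounds printed on the slide; score merges feature fluorescence at 667 nm with signal-to-noise.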 The note with it: small-molecule microarray, higher = more signal.
The nature of test [18]: probe aNog binding to arrayed compounds – biochemical, biotinylated probe, 635/667 nm fluorescence, primary screen (AID 1115).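 Note: probe is biotinylated aNog protein used at 0.15 µg/mL for 1 h at 4 C; z-score combines 667 nm fluorescence of each spot with its signal to noise.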 The note with it: small-molecule microarray, higher = more signal.
For test [19], the target named is Torsin-1A-interacting protein 1 (Homo sapiens) (UniProt Q5JTV8). Description: compound microarray binding of lysate hLAP1 – cell lysate, small-molecule microarray, COS7 lysate, 635/667 nm fluorescence, primary screen (AID 1116). To be noted: 635 nm fluorescence, higher = more signal.
Torsin-1A-interacting protein 1 (Homo sapiens), sequence (Q5JTV8 whole entry, looked up): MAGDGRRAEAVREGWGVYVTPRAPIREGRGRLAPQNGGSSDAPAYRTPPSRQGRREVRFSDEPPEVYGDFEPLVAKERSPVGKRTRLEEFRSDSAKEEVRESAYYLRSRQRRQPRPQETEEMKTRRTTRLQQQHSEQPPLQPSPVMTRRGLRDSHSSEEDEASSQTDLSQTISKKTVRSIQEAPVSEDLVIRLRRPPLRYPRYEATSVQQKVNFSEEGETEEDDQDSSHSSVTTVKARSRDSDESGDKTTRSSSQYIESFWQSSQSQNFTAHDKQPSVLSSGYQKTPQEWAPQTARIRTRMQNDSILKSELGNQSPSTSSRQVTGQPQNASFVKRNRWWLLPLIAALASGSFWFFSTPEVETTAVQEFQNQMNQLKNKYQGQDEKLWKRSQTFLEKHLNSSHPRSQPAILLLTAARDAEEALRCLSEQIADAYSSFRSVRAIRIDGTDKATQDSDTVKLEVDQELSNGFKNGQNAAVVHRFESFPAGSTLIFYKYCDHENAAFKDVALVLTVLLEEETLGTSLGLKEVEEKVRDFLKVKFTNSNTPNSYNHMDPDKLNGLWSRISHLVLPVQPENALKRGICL
Test [20] concerns the target Alpha-bungarotoxin (Bungarus multicinctus) (UniProt P60615). Nature of the test: compounds binding labelled alpha-BTX control protein – biochemical, small-molecule microarray, Alexa647 label, 635/667 nm fluorescence, artefact control for SMM control protein annotation, profiling panel (AID 1117). The note with it: alpha-BTX-A647 binding fluorescence, higher = more signal.

Active and inactive are the calls of the source.

Fibroblast growth factor 10 (Homo sapiens), sequence (O15520 whole entry, looked up): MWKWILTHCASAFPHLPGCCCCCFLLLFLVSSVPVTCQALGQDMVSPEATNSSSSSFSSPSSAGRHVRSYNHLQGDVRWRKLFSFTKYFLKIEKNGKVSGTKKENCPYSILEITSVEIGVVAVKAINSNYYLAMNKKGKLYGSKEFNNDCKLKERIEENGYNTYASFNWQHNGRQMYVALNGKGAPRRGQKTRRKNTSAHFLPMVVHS
Alpha-bungarotoxin (Bungarus multicinctus), sequence (P60615 whole entry, looked up): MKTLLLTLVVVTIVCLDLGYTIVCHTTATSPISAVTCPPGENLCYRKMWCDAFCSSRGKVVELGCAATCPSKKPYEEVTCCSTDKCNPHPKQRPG

For `CC(C)OC(=O)C=C1C[C@@H](c2ccc(C#N)cc2)O[C@@H](c2ccc(C#N)cc2)O1`, the composite z-score stood at 1.07 in [1]; 0.738 in [2]; 0.407 in test [3]; 1.44 in test [5]; 1.29 in [6]; 0.87 in test [7]. Also, the composite z-score in test [8] was 1.4; in test [9] it was 0.189; in test [10], -0.106; in test [11], 1.45; in test [13], 0.701; in test [14], 0.857. The composite z-score in test [15] was 0.621; in test [16], 0.178; in test [17], 0.0875; in test [18] it was 0.229; in test [19], 1.22; in [20], 1.09. Moreover, the z-score in test [4] was -0.159 (inactive); in [12], -2.19.
For the molecule `COc1cccc([C@H]2Oc3ccc(OC)cc3C(=NOC(C)CN3CCCc4nc(C)c(C)cc43)[C@@H]2O)c1` (stereo not given in full), the composite z-score in test [1] was -0.403; in test [2] it was -0.207; in test [3] it was -0.335; in test [5] it was 0.474; in test [6], 0.827; in test [7], 0.746. Further, the composite z-score was 0.0288 in test [8]; 0.492 in test [9]; -0.109 in [10]; -0.508 in [11]; 0.37 in test [13]; -0.789 in test [14]. Moreover, the composite z-score in [15] was -0.582; in [16], -0.0286; in test [17], 0.151; in test [18] it was -0.135; in [19], 0.74; in test [20], -0.618. Also, the z-score is -0.467 (inactive) in test [4] and -1.12 in test [12].
Take `CC(CCN1CCc2nc(-c3ccccc3)c(-c3ccccc3)cc2C1)=NO[C@@H](C)c1cn([C@H](CO)Cc2ccccc2)nn1`: the composite z-score is 0.0154 in [1]; -0.336 in test [2]; 0.119 in [3]; -0.105 in test [5]; -0.335 in test [6]; 0.209 in test [7]. Further, the composite z-score in test [8] was 0.176; in test [9], 0.175; in test [10], 1.13; in test [11], -0.127; in test [13], 0.555; in [14], 0.0845. For the same molecule, the composite z-score is 0.444 in test [15]; -0.139 in test [16]; -0.221 in test [17]; -0.305 in test [18]; -0.273 in test [19]; 1.42 in test [20]. Moreover, the z-score in [4] was -1.26 (inactive); in test [12], -0.985.
On to `CO[C@@H]1COC(=O)CC=C[C@@H](C)[C@@H]2C=C[C@H](O)[C@@H](COC(=O)CCC[C@H]1C)O2`, for which the composite z-score in [1] is 0.686; in test [2], -0.177; in test [3], -0.899; in [5], 0.375; in test [6] it was 0.329; in test [7], 1.21. Also, the composite z-score is 1.11 in test [8]; 1.25 in [9]; 1.45 in [10]; -1.05 in test [11]; 1.31 in test [13]; -0.859 in test [14]. Besides, the composite z-score in test [15] is -1.7; in test [16] it was -0.0721; in test [17] it was 0.211; in [18], -0.0755; in test [19], 0.962; in test [20], -0.394. For the same molecule, the z-score is -1.09 (inactive) in [4] and -1.96 in test [12].
Turning to `CCOC(=O)C[C@H]1[C@H](OC(=O)c2cc3ccccc3oc2=O)[C@@H](NC(=O)c2ccc3ccccc3n2)c2cc(OCCCO)ccc2N1C(=O)c1ccccc1`, the composite z-score in test [1] is 0.564; in test [2], 0.414; in [3], -0.0652; in test [5], 1.4; in [6], 0.439; in [7] it was 0.344. In addition, the composite z-score in test [8] was found to be 0.948; in test [9] it was 1.04; in test [10], 0.513; in [11], 0.15; in test [13], 0.473; in test [14] it was 0.218. For the same molecule, the composite z-score in [15] was 0.179; in test [16], 0.0374; in test [17] it was -0.138; in test [18], 0.108; in [19], 1.12; in test [20] it was 0.593. Further, the z-score in [4] is -0.38 (inactive); in test [12], -1.4.
Turning to `O=C1CCCC=C1C(O)CCOCc1ccccc1` (stereo not given), the composite z-score in test [1] was 0.265; in test [2], -0.229; in test [3], -0.513; in test [5] it was 0.154; in test [6], -0.391; in test [7], 0.255. The composite z-score is -0.0207 in test [8]; 0.428 in [9]; 0.13 in test [10]; -0.649 in [11]; 0.408 in test [13]; -0.314 in [14]. For the same molecule, the composite z-score is -0.605 in test [15]; -0.0735 in [16]; -0.209 in test [17]; -0.0236 in test [18]; 0.266 in test [19]; 0.129 in test [20]. The values for the z-score in test [4] and in test [12] were 0.322 (inactive) and 0.939, respectively.
